# Assay results from PubChem BioAssay.
# Experiments:
# [1] = test system: Human papillomavirus type 1a protein E7 (residues 44-93); assay: small molecules binding HPV E7 44-93 – biochemical, small-molecule microarray, residues 44-93, 635 nm fluorescence, primary screen (AID 1108); details: fluorescence 635 nm, higher = more signal;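 further: E7 fragment applied at 1 µg/mL in TBST for 1 h at 4 C; score combines spot fluorescence with its signal to noise ratio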
# [2] = hepatitis C replication reporter changes, two-sided – Huh7 cells, luciferase reporter, HCV replication inhibitor project, primary screen (AID 1109); details: Huh7 HCV replicon luciferase reporter, 48 h; higher = more signal;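 further: huh7 hepatoma cells harbouring a luciferase neomycin HCV replicon reporter; luciferase luminescence as measure of HCV replicon replication; test concentration not given here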
# [3] = biological target: Left-right determination factor 2 (Homo sapiens) (UniProt O00292); assay: small molecules binding LEFTY2 protein – biochemical, small-molecule microarray, 635 nm fluorescence scan, primary screen (AID 1110); details: higher = more signal
# [4] = biological target: Calmodulin-1 (Homo sapiens) (UniProt P0DP23); assay: small molecules binding calmodulin-1 with EGTA – biochemical, small-molecule microarray, Cy5-labelled CALM1, profiling panel (AID 1111); details: Cy5-CALM1 binding fluorescence, higher = more signal;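 further: labelled calmodulin applied in Tris saline Tween buffer holding calcium plus EGTA and DTT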
# [5] = biological target: Calmodulin-1 (Homo sapiens) (UniProt P0DP23); assay: small molecules binding Ca-loaded calmodulin-1 – biochemical, small-molecule microarray, Cy5-labelled CALM1, plus calcium, artefact control for SMM control-protein annotation, profiling panel (AID 1112); details: Cy5-CALM1 binding fluorescence, higher = more signal;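 further: score merges spot fluorescence with signal to noise from triplicate slides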
# [6] = probe aWnt5a binding to arrayed compounds – biochemical, biotinylated probe, 635/667 nm fluorescence, primary screen (AID 1113); details: small-molecule microarray, higher = more signal;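 further: score merges 667 nm fluorescence intensity with signal-to-noise per printed feature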
# [7] = probe aShh binding to arrayed compounds – biochemical, biotinylated probe, 635/667 nm fluorescence, primary screen (AID 1114); details: small-molecule microarray, higher = more signal;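 further: probe is biotin-labelled aShh protein from a stem cell growth factor screen; measures binding of labelled protein to compounds printed on the slide; score merges feature fluorescence at 667 nm with signal-to-noise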
# [8] = probe aNog binding to arrayed compounds – biochemical, biotinylated probe, 635/667 nm fluorescence, primary screen (AID 1115); details: small-molecule microarray, higher = more signal;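 further: probe is biotinylated aNog protein used at 0.15 µg/mL for 1 h at 4 C; z-score combines 667 nm fluorescence of each spot with its signal to noise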
# [9] = biological target: Torsin-1A-interacting protein 1 (Homo sapiens) (UniProt Q5JTV8); assay: compound microarray binding of lysate hLAP1 – cell lysate, small-molecule microarray, COS7 lysate, 635/667 nm fluorescence, primary screen (AID 1116); details: 635 nm fluorescence, higher = more signal
# [10] = biological target: Alpha-bungarotoxin (Bungarus multicinctus) (UniProt P60615); assay: compounds binding labelled alpha-BTX control protein – biochemical, small-molecule microarray, Alexa647 label, 635/667 nm fluorescence, artefact control for SMM control protein annotation, profiling panel (AID 1117); details: alpha-BTX-A647 binding fluorescence, higher = more signal
# Alpha-bungarotoxin (Bungarus multicinctus), sequence (P60615 whole entry, looked up): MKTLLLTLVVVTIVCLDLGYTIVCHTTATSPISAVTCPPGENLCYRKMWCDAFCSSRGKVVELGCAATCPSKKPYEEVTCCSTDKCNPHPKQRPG
# Torsin-1A-interacting protein 1 (Homo sapiens), sequence (Q5JTV8 whole entry, looked up): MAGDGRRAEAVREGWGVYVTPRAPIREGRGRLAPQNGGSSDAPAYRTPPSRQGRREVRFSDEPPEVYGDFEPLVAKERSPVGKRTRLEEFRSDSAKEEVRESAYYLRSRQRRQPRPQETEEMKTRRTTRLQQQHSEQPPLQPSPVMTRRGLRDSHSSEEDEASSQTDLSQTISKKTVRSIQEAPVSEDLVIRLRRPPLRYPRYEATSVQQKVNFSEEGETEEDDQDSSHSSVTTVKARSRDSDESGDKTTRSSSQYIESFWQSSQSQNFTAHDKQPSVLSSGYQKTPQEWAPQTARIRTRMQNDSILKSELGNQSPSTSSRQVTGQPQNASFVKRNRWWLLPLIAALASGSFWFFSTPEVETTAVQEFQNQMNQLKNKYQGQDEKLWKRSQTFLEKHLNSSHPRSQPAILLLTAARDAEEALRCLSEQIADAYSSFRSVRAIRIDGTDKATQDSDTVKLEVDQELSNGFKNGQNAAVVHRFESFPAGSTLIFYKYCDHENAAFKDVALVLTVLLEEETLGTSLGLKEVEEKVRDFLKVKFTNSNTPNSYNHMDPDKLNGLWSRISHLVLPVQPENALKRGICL
# Left-right determination factor 2 (Homo sapiens), sequence (O00292 whole entry, looked up): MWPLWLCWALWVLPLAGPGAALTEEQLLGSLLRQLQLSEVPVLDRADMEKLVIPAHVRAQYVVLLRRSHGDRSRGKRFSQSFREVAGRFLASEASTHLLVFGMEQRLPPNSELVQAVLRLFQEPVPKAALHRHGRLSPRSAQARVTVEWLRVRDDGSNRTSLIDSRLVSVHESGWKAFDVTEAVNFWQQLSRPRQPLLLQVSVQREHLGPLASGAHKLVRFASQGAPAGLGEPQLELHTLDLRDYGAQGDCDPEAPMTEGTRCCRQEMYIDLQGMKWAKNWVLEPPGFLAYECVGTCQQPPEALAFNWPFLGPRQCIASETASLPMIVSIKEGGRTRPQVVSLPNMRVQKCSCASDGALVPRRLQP
SMILES,composite z-score [1],z-score [2],composite z-score [3],composite z-score [4],composite z-score [5],composite z-score [6],composite z-score [7],composite z-score [8],composite z-score [9],composite z-score [10]
CCN1C(=O)[C@H]2[C@H]3[C@H](O)[C@H](O)CC(=NOCC(C)C)[C@H]3CC[C@H]2C1=O,-0.0775,0.295,0.535,-0.185,-0.987,-0.0542,-0.138,-0.238,0.152,-0.14
CC(=O)OC[C@H]1O[C@H](CCON=C(C)C)C=C[C@@H]1OC(C)=O,-0.306,-0.684,0.304,-0.42,-0.268,-0.152,-0.0769,-0.324,0.3,0.501
CO[C@@H](C1CCCCC1)[C@@H](C)[C@H](OCc1cccc(Br)c1)[C@@H](C)CO,-0.18,-1.88,0.481,-0.434,0.318,-0.139,-0.0709,0.0649,0.0682,-0.378
COC(=O)[C@H](C)NC(=O)CCC1CC(OC(=O)NCc2cccc3ccccc23)CC2(CCCC(COC(=O)NCCCN3CCCC3=O)O2)O1 (stereo not given in full),1.28,-0.0695,0.943,0.895,0.0029,-0.124,-0.455,-0.436,0.919,0.39
COC(=O)[C@H](Cc1ccccc1)NC(=O)[C@@H](C)CO,-0.0054,-0.499,0.597,-0.597,-0.32,-0.034,0.214,0.376,0.763,0.0296
COC(=O)[C@H](C)NC(=O)CCC1CC(OC(=O)NCc2cccc3ccccc23)CC2(CCCC(COC(=O)NCc3cccc(C(F)(F)F)c3)O2)O1 (stereo not given in full),1.32,-0.548,0.925,1.1,0.269,-0.0384,-0.138,-0.23,0.208,0.292
CO[C@H]1COC(=O)CCC[C@H](C)[C@H](OC)COC(=O)CC=C[C@@H]1C,-1.46,-1.34,0.804,-0.294,-1.2,-0.156,-0.138,-0.258,0.307,-0.0936
CC(CCN1CCCc2nc(C)c(C)cc21)=NO[C@@H](C)c1cn([C@H](CO)Cc2ccccc2)nn1,0.425,-0.0976,0.67,-0.168,-0.671,-0.0199,0.0952,0.139,0.527,0.117
CCOC(=O)CCN1C(=O)[C@H]2[C@H]3[C@H](O)[C@H](O)CC(=NNC(=O)OCc4ccccc4)[C@H]3CC[C@H]2C1=O,-0.994,0.283,0.863,-1.01,-1.23,-0.0045,-0.138,-0.0091,0.264,-0.245
CC(C)[C@@H](OCc1ccccc1)[C@H](C)C=NO[C@H](C)c1cn([C@@H]2COC[C@H]2O)nn1,1.27,-1.16,0.542,-0.219,-0.407,-0.0832,-0.206,-0.198,0.296,0.586
CCOC(=O)CCN1C(=O)[C@H]2[C@@H]3C(=CC[C@H]2C1=O)C(=O)[C@H]1O[C@H]1[C@H]3O,-0.636,-4.75,-0.72,-0.719,-0.481,-0.222,-0.221,-0.358,0.447,-0.473
O=C1[C@H]2[C@H]3[C@H](O)[C@H](O)CC(=NO[C@@H]4O[C@H](CO)[C@@H](O)[C@H](O)[C@H]4O)[C@@H]3CC[C@H]2C(=O)N1c1cccc(Oc2ccccc2)c1,0.418,-0.174,0.982,0.209,0.0635,-0.0506,-0.0362,-0.0675,0.593,-0.447
CCN1C(C)=C(C(=O)OC)[C@@H](c2ccccc2)N2C(=O)[C@](O)(C(=O)OC)CC(C(C)=O)=C12,0.285,0.308,0.784,-0.232,-0.604,-0.0037,-0.179,0.0511,0.455,0.371
COC(OC)[C@@H](C)[C@H](OC)[C@@H](C)[C@H](OC)c1ccccc1,-0.567,0.928,0.4,-1.15,-0.647,-0.225,-0.273,0.108,0.0678,-0.0469
CCN1C(=O)[C@H]2[C@H]3[C@H](O)[C@H](O)CC(=NO[C@H](C)c4cn([C@H](CO)Cc5ccccc5)nn4)[C@@H]3CC[C@H]2C1=O,0.485,-1.02,0.741,0.782,-0.0865,-0.0573,-0.358,0.202,0.476,1.29
COc1ccc(O[C@H]2C=C[C@@H](c3ccccc3)O[C@@H]2COC(=O)CCC(C)=NOC[C@@H](O)COCc2ccco2)cc1,-0.82,-0.681,-4.63,-2.11,-2.04,-0.449,-0.267,-0.715,-2.94,-1.65
CC(CCN1CCCCc2nc(C)c(C)cc21)=NO[C@H](C)c1cn([C@@H]2COC[C@H]2O)nn1,0.421,-0.219,1.35,-0.197,-0.835,-0.222,-0.112,-0.158,0.337,1.3
